# Assay results as given in PubChem BioAssay (NCATS).
# Values joined by “and” are separate entries in the source; they are usually repeats but may differ in a detail not shown here. Equal entries are not always repeated. Inconclusive results are not listed. A call without a number means that no potency is given here. A number with no mark means an inactive call. Active and inactive are the calls of the source. Calls follow the shape of the dose curve; as a rule, active = well fitted curve in the direction sought with a large enough effect; inconclusive = small, poorly fitted or top-dose-only effect, or another doubt; inactive = no such curve, though single readings can be large; an effect the other way counts as inactive or inconclusive. Numbered stars: 1 amine (or outer) side, 2 acyl side, 3 side chain; on linkers, the order of the positions; unused ones are H or OH. Square brackets hold non-standard residues; d marks the D form. Peptide text beside a SMILES is read from it. X3 = CC(CC(O[*:1])C(=O)[*:2])C(=O)O; NMeV = CN[CH](C(=O)O)C(C)C; NMeA = CN[CH](C)C(=O)O; βAla = NCCC(=O)O
# How the values were obtained:
# [1] = target: Cellular tumor antigen p53 (Homo sapiens) (UniProt P04637); experiment: Primary qHTS for small molecule compounds that upregulate eGFP-tagged delta133p53alpha (in N-terminal) cells. (AID 2060322); conditions: NCI-H358 eGFP-delta133p53alpha fluorescence, 24 h; activation: active compounds read high; also: nearly all actives have a fitted effect of over 75% in size; also: potency is read from the fitted curve at half-maximal effect; as to activation: series mostly up to about 56 µM
# Sequence of Cellular tumor antigen p53 (Homo sapiens) (P04637 whole entry, looked up): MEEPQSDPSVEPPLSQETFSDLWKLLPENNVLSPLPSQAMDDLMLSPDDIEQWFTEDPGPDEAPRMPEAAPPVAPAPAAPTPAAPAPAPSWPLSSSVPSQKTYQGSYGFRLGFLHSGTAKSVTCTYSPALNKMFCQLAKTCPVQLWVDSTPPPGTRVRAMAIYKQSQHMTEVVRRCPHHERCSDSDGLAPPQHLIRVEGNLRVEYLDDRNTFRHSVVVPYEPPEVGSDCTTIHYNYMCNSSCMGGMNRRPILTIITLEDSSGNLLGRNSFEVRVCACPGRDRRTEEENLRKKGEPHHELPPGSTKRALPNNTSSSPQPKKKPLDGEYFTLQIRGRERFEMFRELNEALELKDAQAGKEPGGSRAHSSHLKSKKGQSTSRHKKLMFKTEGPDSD
# Method in brief: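 NCI-H358 cells pre-induced 24 h with 10 ng/ml doxycycline to express N-terminal eGFP-delta133p53alpha, then dosed 24 h at 37C without doxycycline; fixed, Hoechst-stained, GFP intensity by laser scanning cytometry, normalized to DMSO (0%) and 57.5 uM 5-azacytidine (100%).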
# [2] = target: Aldehyde dehydrogenase, mitochondrial (Homo sapiens) (UniProt P05091); experiment: qHTS for Inhibitors of the Aldehyde Dehydrogenase Family (ALDH2) Primary screen (AID 2061308); also: nearly all actives have a fitted effect of over 55% in size
# [3] = target: Retinaldehyde dehydrogenase 3 (Homo sapiens) (UniProt P47895); experiment: qHTS for Inhibitors of the Aldehyde Dehydrogenase Family (ALDH1A3) Primary screen (AID 2061315)
# [4] = target: Retinaldehyde dehydrogenase 3 (Homo sapiens) (UniProt P47895); experiment: qHTS for Inhibitors of the Aldehyde Dehydrogenase Family (ALDH1A3) Validation screen (AID 2061312); also: nearly all actives have a fitted effect of over 45% in size
# [5] = BET inhibitor-based combinations targeting novel dependencies in MECOM-rearranged (r) AML: SET-2 cell line (AID 2202231); conditions: SET-2 AML cells viability, CellTiter-Glo luminescence, 48 h; viability: active compounds read low, concentration not given here; also: nearly all actives have a fitted effect of over 35% in size; also: potency is read from the fitted curve at half-maximal effect
# Method in brief: (§1)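 Cells were plated at 500 per well and exposed to an 11-point dose series of each drug for 48 hr. Viability was measured by CellTiter-Glo luminescence, normalized to DMSO and empty-well controls, and summarized as AUC and per-cell-line Z-AUC.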
# [6] = BET inhibitor-based combinations targeting novel dependencies in MECOM-rearranged (r) AML: MV-4-11 cell line (AID 2202233); also: potency is read from the fitted curve at half-maximal effect; nearly all actives have a fitted effect of over 45% in size
# Method in brief: (§2)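 Activity is given as area under the curve and as Z-AUC, mean-centred within each cell line. It comes from 11-point dose curves normalized to DMSO and empty wells. CellTiter-Glo luminescence was read after 48 hr drug exposure of 500 cells/well.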
# [7] = BET inhibitor-based combinations targeting novel dependencies in MECOM-rearranged (r) AML: HNT-34 cell line (AID 2202234); also: nearly all actives have a fitted effect of over 35% in size; also: potency is read from the fitted curve at half-maximal effect
# Method in brief: as §2
# [8] = BET inhibitor-based combinations targeting novel dependencies in MECOM-rearranged (r) AML: AML-191 cell line (AID 2202236; also: nearly all actives have a fitted effect of over 35% in size; also: potency is read from the fitted curve at half-maximal effect)
# Method in brief: as §1
# [9] = BET inhibitor-based combinations targeting novel dependencies in MECOM-rearranged (r) AML: AML-194 cell line (AID 2202237; also: nearly all actives have a fitted effect of over 40% in size; also: potency is read from the fitted curve at half-maximal effect)
# Method in brief: as §1
# [10] = BET inhibitor-based combinations targeting novel dependencies in MECOM-rearranged (r) AML: OCI-AML3 cell line (AID 2202232); conditions: Potency: OCI-AML3 viability; also: series mostly up to about 46 µM; nearly all actives have a fitted effect of over 35% in size
# Method in brief: as §1
# [11] = BET inhibitor-based combinations targeting novel dependencies in MECOM-rearranged (r) AML: UCSD-AML1 cell line (AID 2202235); also: series mostly up to about 46 µM; nearly all actives have a fitted effect of over 40% in size
# Method in brief: as §2
smiles,measurement,setting,value
C=CCN1CCC2(C)c3cc(O)ccc3C[C@H]1[C@H]2C,activation,[1],-5%
same,Potency,[2],inactive
same,Potency,[3],inactive
COC1C(O)C(C)OC(OC2C(CO)O[C@@H](O[C@@H]3CC4CCC5C(CC[C@]6(C)[C@@H](C7=CC(=O)OC7)CC[C@]56O)[C@@]4(C)[C@H](O)C3)C(O)C2O)C1O (stereo not given in full),Potency,[1],5 µM (active)
same,Potency,[2],inactive
same,Potency,[3],inactive
CC[C@H]1/C=C\C=C/C[C@@H](C)[C@H](O)[C@@](C)(O)C(=O)[C@@H](C)[C@H](O)[C@@H](C)C(=O)[C@@H](C)[C@H](O)[C@@H](C)/C=C\C(=O)O[C@@H]2[C@H](C)[C@H](CC1)O[C@]1(CC[C@H](C)[C@H](C[C@@H](C)O)O1)[C@H]2C,activation,[1],26.3%
same,Potency,[2],inactive
same,Potency,[4],inactive
same,Potency,[3],inactive
same,Potency,[5],4.17 µM (active)
same,Potency,[6],0.0263 µM (active)
same,Potency,[7],0.0468 µM (active)
same,Potency,[8],1.18 µM (active)
same,Potency,[9],2.95 µM (active)
CC[C@@H](C)[C@H]1C(=O)O[C@H](C(C)C)C(=O)N(C)[C@@H](C(C)C)C(=O)O[C@H](C(C)C)C(=O)N(C)[C@@H](C(C)C)C(=O)O[C@H](C(C)C)C(=O)N1C,activation,[1],-17.6%
same,Potency,[2],inactive
same,Potency,[3],inactive
O=C(Oc1ccc([N+](=O)[O-])cc1)N1CCN(Cc2cccc(Oc3ccccc3)c2)CC1,activation,[1],1.36% and 1.43%
same,Potency,[2],inactive
same,Potency,[4],inactive
same,Potency,[3],inactive
same,viability,[5],110%
same,Potency,[10],inactive
same,Potency,[7],inactive
same,Potency,[11],inactive
same,Potency,[8],inactive
same,Potency,[9],inactive
C/C=C(\C)C(O)C(C)/C=C(C)/C=C/C/C(C)=C/Cc1nc(OC)c(OC)c(O[C@@H]2O[C@@H](C)[C@H](O)[C@@H](O)[C@H]2O)c1C (stereo not given in full),activation,[1],-19.1%
same,Potency,[2],inactive
same,Potency,[3],inactive
CC[C@H]1C[C@H]2[C@@H]3CCC4=CC(=O)CC[C@@H]4[C@H]3CC[C@]2(C)[C@H]1O,activation,[1],5.67%
same,Potency,[2],inactive
same,Potency,[3],inactive
C=C1C(=O)CC2OC2(C)CC2OC(=O)C(=C)C2C(O)C1OC(=O)/C(C)=C\C (stereo not given),Potency,[1],18.6 µM (active)
same,Potency,[2],inactive
same,Potency,[3],inactive
CN1[C@H]2C[C@H](OC(=O)[C@H](CO)c3ccccc3)C[C@@H]1[C@@H](O)C2,activation,[1],1.67%
same,Potency,[2],inactive
same,Potency,[3],inactive
CO[C@@H]1[C@@H](O)[C@@H](O[C@H]2CC[C@]3(C=O)C4CC[C@]5(C)[C@@H](C6=CC(=O)OC6)CC[C@]5(O)[C@@H]4CC[C@H]3C2)O[C@@H](C)[C@H]1O[C@@H]1O[C@H](CO[C@@H]2O[C@H](CO)[C@@H](O)[C@H](O)[C@H]2O)[C@@H](O)[C@H](O)[C@H]1O (stereo not given in full),activation,[1],-9.92%
same,Potency,[2],inactive
same,Potency,[3],inactive
CCC(C)C1NC(=O)C2CCCN2C(=O)C(CC(C)C(=O)O)OC(=O)CCNC(=O)C(C)N(C)C(=O)C(C(C)C)N(C)C1=O (stereo not given) (cyclo([X3]PI[NMeV][NMeA][βAla]); configuration not given here),activation,[1],-10.7%
same,Potency,[2],inactive
same,Potency,[3],inactive
COC1CC(O[C@H]2CC[C@]3(C=O)C4CC[C@]5(C)[C@@H](C6=CC(=O)OC6)CC[C@]5(O)[C@@H]4CC[C@@H]3C2)OC(C)C1O[C@@H]1O[C@H](CO)[C@@H](O[C@@H]2O[C@H](CO)[C@@H](O)[C@H](O)[C@H]2O)[C@H](O)[C@H]1O (stereo not given in full),Potency,[1],3.21 µM (active)
same,Potency,[2],inactive
same,Potency,[3],inactive
CCOC(=O)NC(C)(C)Cc1ccc(Cl)cc1,activation,[1],-6.33%
same,Potency,[2],inactive
same,Potency,[3],inactive
C=C1C[C@]2(O)[C@@]3(C)CCC(=O)C(C)(C)C3=C(O)C(=O)[C@@]2(C)[C@@H]2C(=O)O[C@@](C)(C(=O)OC)C(=O)[C@@]12C,activation,[1],-4.58%
same,Potency,[2],inactive
same,Potency,[3],inactive
N#CC(OC1OC(COC2OC(CO)C(O)C(O)C2O)C(O)C(O)C1O)c1ccccc1 (stereo not given),activation,[1],8.4%
same,Potency,[2],inactive
same,Potency,[3],inactive
CC1=C[C@H]2O[C@@H]3[C@H](O)[C@@H](O)[C@](C)([C@@]2(CO)C[C@@H]1O)[C@]31CO1,Potency,[1],7.57 µM (active)
same,Potency,[2],inactive
same,Potency,[3],inactive
c1ccc([C@@H]2C[C@H]2NC2CCNCC2)cc1,activation,[1],13.8%
same,Potency,[2],inactive
same,Potency,[3],inactive
CN1C(=O)c2ccccc2NC(=O)C1Cc1ccccc1 (stereo not given),activation,[1],-18.3%
same,Potency,[2],inactive
same,Potency,[3],inactive
COC(=O)[C@@]12C(=O)C(C)C(=O)[C@]1(C)C(C)=C[C@H]1[C@]3(C=O)CC[C@H](OC(C)=O)C(C)(C)[C@H]3CC[C@@]12C (stereo not given in full),activation,[1],19.1%
same,Potency,[2],inactive
same,Potency,[3],inactive
